Literature values as cited in PubChem BioAssay AID977611.
Where “and” joins values, the source holds several entries; their conditions need not be identical. Identical values can stand only once. Out of some 3,900 compounds screened, about 3,900 (100%) were called active. No cut-off is given here; in the data, nearly all actives have Kd up to about 4200 µM. So high a share suggests a set chosen from earlier hits. This is one part of the list.

Experiment: PubChem AID 977611
Details: PDB protein-ligand complexes, literature Kd

| Structure (SMILES) | Kd |
| --- | --- |
| Nc1ncnc2c1ncn2[C@@H]1O[C@H](COP(=O)(O)OP(=O)(O)O)[C@H]2O[C@]3(O[C@H]21)C([N+](=O)[O-])=CC([N+](=O)[O-])=CC3[N+](=O)[O-] (stereo partly drawn) | 2100 nM (active) |
| NC(=O)c1ccc[n+]([C@@H]2O[C@H](COP(=O)([O-])OP(=O)(O)OC[C@H]3O[C@@H](n4cnc5c(N)ncnc54)[C@H](O)[C@@H]3O)[C@@H](O)[C@H]2O)c1 | 80 µM (active) and 63.7 µM (active) |
| O=P(O)(O)OC1C(OP(=O)(O)O)C(OP(=O)(O)O)C(OP(=O)(O)O)C(OP(=O)(O)O)C1OP(=O)(O)O (stereo not drawn) | 180 nM (active) |
